ClpP mod = qHTS Assay for Activators of ClpP; ATP-dependent Clp protease proteolytic subunit (Bacillus subtilis (strain 168)), P80244; purified B. subtilis ClpP, FRET peptide cleavage, 20 min; Potency, µM (top dose mostly 57.5 µM); actives 1.9% (n = 340,000); active = well fitted falling curve with a large enough effect; inconclusive = small, poorly fitted or top-dose-only effect; inactive = no such curve, though single readings can be large or run the other way; note: the source files actives as falling curves though it sought activators and does not explain the sign; nearly all actives have a fitted effect of over 65% in size
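Purified B. subtilis ClpP, 10 microg/mL final in Tris/HCl pH8 with KCl, BSA, glycerol and Tween-20, cleaved an Abz/nitrotyrosine-quenched decapeptide. Fluorescence (ex 320, em 430) was read at 0 and 20 min at room temperature. Delta was normalized to 5.8 microM ADEP and DMSO/no-enzyme controls.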
RXFP1 antag = blocks the human relaxin receptor RXFP1; HEK293-RXFP1, relaxin-stimulated cAMP HTRF, 30 min; active compounds read low; AID 1259400; activity change, negative = inhibition, % at 57.5 µM; actives 0.59% (n = 350,000); Q9HBX9;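 active = activity change of -60% or lower, but not beyond a set lower limit; inconclusive = change between -60% and -40%, or beyond the set limit; inactive = change above -40%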
Target sequence (Q9HBX9 whole entry, looked up): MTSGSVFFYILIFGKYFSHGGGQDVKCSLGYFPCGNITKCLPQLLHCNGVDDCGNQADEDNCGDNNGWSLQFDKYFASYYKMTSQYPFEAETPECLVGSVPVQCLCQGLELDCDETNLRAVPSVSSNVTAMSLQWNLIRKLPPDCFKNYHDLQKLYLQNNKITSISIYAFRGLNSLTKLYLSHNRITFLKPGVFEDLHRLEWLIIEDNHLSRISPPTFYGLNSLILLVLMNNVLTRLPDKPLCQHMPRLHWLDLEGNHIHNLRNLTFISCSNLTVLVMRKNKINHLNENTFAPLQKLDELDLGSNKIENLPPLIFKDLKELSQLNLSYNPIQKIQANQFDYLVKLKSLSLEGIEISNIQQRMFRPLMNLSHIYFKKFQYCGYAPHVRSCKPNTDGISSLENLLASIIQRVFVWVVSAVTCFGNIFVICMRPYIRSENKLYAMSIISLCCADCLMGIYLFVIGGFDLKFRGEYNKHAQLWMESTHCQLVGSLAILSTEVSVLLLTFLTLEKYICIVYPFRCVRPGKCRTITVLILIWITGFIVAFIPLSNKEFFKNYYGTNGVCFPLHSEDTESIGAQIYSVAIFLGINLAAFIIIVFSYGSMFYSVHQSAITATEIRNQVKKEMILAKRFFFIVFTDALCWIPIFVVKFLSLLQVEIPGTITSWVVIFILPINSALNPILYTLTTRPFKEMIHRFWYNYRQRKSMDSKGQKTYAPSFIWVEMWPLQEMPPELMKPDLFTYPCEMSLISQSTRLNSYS
gsp ag = agonists of gsp mutant (McCune-Albright syndrome). actives 0.13% (n = 340,000). gsp mutant cells, cAMP HTRF, 30 min. AID 624287. Potency, µM (titrated, usually from 76.9 µM), hits mostly activators; active = well fitted activation curve with a large enough effect; inconclusive = small, poorly fitted or top-dose-only effect, or another doubt; inactive = no such curve, though single readings can be large or run the other way; cell line not stated here;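 note: phosphodiesterase inhibitor Ro 20-1724 added with compounds to block cAMP breakdown; nearly all actives have a fitted effect of over 60% in size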
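Cells in DMEM/10% FBS with G418 were pretreated with compounds in DMSO plus […] (300 uM stock) for 30 min at 37C. cAMP was measured by HTRF (cAMP-d2 plus anti-cAMP antibody-K) after 30 min at room temperature.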
pAkt inh = blocks phosphorylation of Akt; Neuro2A IGF-stimulated pAkt S473 HTRF, 20 min; active compounds read low; activity change, % for hits at 50 µM; actives 0.32% (n = 360,000); AID 651550; in the data active = activity change below about -80%; inconclusive = mostly about -51% to -80%
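Neuro2A cells in DMEM with 0.5% FBS, overnight at 37 deg C, given compound at single 50 µM final, then IGF (6 nM final) for 20 min at 37 deg C. Lysed; phospho-Akt Ser473 by HTRF after 24 h, 665/615 ratio.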
gsp antag = gsp mutant antagonism; gsp-mutant cells, cAMP HTRF, 30 min; Potency, µM (highest dose often 76.9 µM), most hits filed as inhibitors; actives 0.4% (n = 340,000); AID 624288; calls by dose curve; cell line not stated here;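 note: intracellular cAMP measured with PDE inhibitor Ro 20-1724 present during compound exposure; nearly all actives have a fitted effect of over 65% in size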
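Cells in G418 medium, seeded 16-24 h, 37C; buffer exchange to DPBS + 1 mM CaCl2, 0.5 mM MgCl2, 0.05% BSA; cpds in DMSO + […] (300 uM stock), 30 min 37C; HTRF cAMP detection.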
RXFP1 ag = RXFP1 (human) receptor agonism; Q9HBX9; HEK293T-RXFP1 cAMP TR-FRET, 30 min; response scale: percent of porcine relaxin response, buffer zero; Potency, µM (highest dose often 57.5 µM), usual class: activators; actives 0.3% (n = 370,000); active = well fitted activation curve with a large enough effect; inconclusive = small, poorly fitted or top-dose-only effect; note: nearly all actives have a fitted effect of over 60% in size
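Agonist response is measured as cAMP accumulation in an RXFP1-transfected HEK293T line under PDE4 inhibition. Values are scaled between buffer-only and 29 nM porcine relaxin, and EC50s come from standard Hill equation fits.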
Numbers stand for hits; i = inactive; ? = inconclusive; nt = not tested or not shown; ! = not confirmed by another sample; [ ] = another dose, or the depositor's remark. Hits are enriched below; roughly 2.7% of the tested compounds scored in any of these assays.

SMILES | ClpP mod | RXFP1 antag | gsp ag | pAkt inh | gsp antag | RXFP1 ag
COc1ccc(-c2ncncc2-c2ccc(OC)c(OC)c2)c(O)c1 | 20µM | i | i[15.4 µM] | i | i | i
COc1ccccc1OCCCCN1CCN(C(c2ccccc2)c2ccccc2)CC1 | i | -80 | i[15.4 µM] | i | i | i
C=CC[n+]1cccc2cc(Br)ccc21 | i | nt | nt | nt | nt | nt
COc1ccc(C(=O)c2[nH]c(N)c(C(=O)NCCc3c[nH]c4ccccc34)c2-c2c(F)cccc2Cl)cc1 | i | nt | nt | i | nt | nt
Cc1ccc(C)c2[nH]c(=O)c(CCNC(=O)CCc3ccccc3)cc12 | i | nt | i | i | i | i
COc1ccc(S(=O)(=O)N2CCC3CC2c2cc(-c4ccc5c(c4)OCO5)ccc23)cc1 (configuration not stated) | i | nt | nt | i | nt | nt
O=C(CCC(=O)N1CCSc2ccccc21)NCc1ccccc1Cl | i | i | nt | nt | nt | i
COc1ccc(NC2CCN(C3CC(=O)N(c4ccc(F)c(Cl)c4)C3=O)CC2)cc1 (configuration not stated) | 2.8µM | i | i | i | i | i
CN(C)/C=C/c1oc2ccc(O)cc2c1[N+](=O)[O-] | nt | i | i[15.4 µM] | i | 28µM | i
N#Cc1c(N2CCCC2)nc(N)c2c(N)nc(N3CCCC3)cc12 | 7.9µM | nt | ? | i | i | i
COc1ccc(NC(=O)c2c(C)oc3ccc(O)c(CN4CCN(C)CC4)c23)cc1Cl | i | i | nt | nt | nt | i
CC1CC(C)CN(C(=O)c2cc3c(=O)n4ccccc4nc3s2)C1 (configuration not stated) | nt | i | i[15.4 µM] | i | i | i
CCCCc1nnc(NC(=O)c2oc3ccc(OC)cc3c2C)s1 | 32µM | i | i | i | i | i
CC(=O)c1ccc(S(=O)(=O)N2CCN(c3nc(-c4cccs4)nc4ccccc34)CC2)cc1 | i | nt | nt | nt | nt | nt
CCN(C(=O)COc1ccc(F)cc1Br)c1c(N)n(Cc2ccccc2)c(=O)[nH]c1=O | i | i | i | i | i | i
O=C(c1nc2nc(-c3ccccc3)cc(C(F)(F)F)n2n1)N1CCCCC1 | 28µM | i | i | i | i | i
Cc1ccc(C2NC(=O)c3ccccc3N2)s1 (configuration not stated) | 28µM | nt | i | i | i | i
O=C(Cn1[nH]c(=O)c2ccccc2c1=O)N1CCN(S(=O)(=O)c2ccc(Cl)cc2)CC1 | i | i | i | i | i | i
Cc1nn(-c2ccc(N3CCCCC3)nn2)c(C)c1CCC(=O)Nc1cc(F)ccc1F | i | i | i | i | i | i
COc1ccc(NC(=O)Nc2ccc3c(c2)C(=O)N([C@H](C)CO)C[C@@H](C)[C@@H](CN(C)C(=O)C2CCCCC2)OCCCC[C@H](C)O3)cc1 | i | i | i | i | nt | nt
CCOC(=O)C1(CCOc2ccccc2)CCN(Cc2cccc(OC)c2O)CC1 | nt | i | i | i | i | i
CC1CCN(C(=O)CSc2ccc(-c3cccc([N+](=O)[O-])c3)nn2)CC1 | nt | i | i[15.4 µM] | i | 28.2µM | i
O=C(Nc1cccc(S(=O)(=O)N2CCCCC2)c1)c1ccc(Cl)nc1 | i | i | i | i | 50µM | nt
COc1cc2c(C#N)c(N3CCN(C)CC3)nc(N)c2c(N)n1 | nt | nt | nt | nt | nt | i
CCCCSc1nnc(-c2ccc(C)cc2)n1C | i | i | i | -113% | i | i
SMILES | ClpP mod | RXFP1 antag | gsp ag | pAkt inh | gsp antag | RXFP1 ag
CCCCn1c(NC(C)=O)c(C#N)c2nc3ccccc3nc21 | 28.2µM | i | ? | i | i | i
CCOC(=O)c1cc(C#N)c(SC)nc1C | i | i | i[15.4 µM] | i | i | i
COc1ccc(CN2CC[C@H]3C=CC[C@@H](C(=O)Nc4ccccc4)[C@H]3C2=O)cc1OC | i | nt | nt | nt | nt | nt
O=C(CCSc1ccc(Cl)cc1)c1ccco1 | i | i | i | i | i | i
CCCCCCCCCC[n+]1ccc(/C=C/c2c(C)[nH]c3ccccc23)c2ccccc21 | i | nt | nt | nt | nt | nt
Cc1ccc(C)c(N2CCN(C(=O)C(C)n3c(C)c4cnn(-c5ccccc5)c(=O)c4c3C)CC2)c1 (configuration not stated) | i | nt | nt | nt | nt | i
COC(=O)c1ccc(-n2c(CCC(=O)O)ccc2-c2ccc(C)cc2)cc1 | i | i | i | i | 32µM | i
COc1ccc(S(=O)(=O)N2CCC(C(=O)Nc3ccc(F)cc3)CC2)c2cccnc12 | nt | i | i[15.4 µM] | i | i | i
CC(=O)c1cn(CC(=O)Nc2ccccc2C)c2ccccc12 | i | i | i | -111% | i | i
CCOC(=O)c1[nH]c2ccc(OC)cc2c1NC(=O)CN1CCN(c2ccccn2)CC1 | nt | nt | nt | nt | nt | i
CS(=O)(=O)N1CCCCC1CCN1CCCCC1 (configuration not stated) | 28µM | i | i[15.4 µM] | i | i | nt
Cn1nc(CC(=O)NC2CCCCCCCCCCC2)c2ccccc2c1=O | i | i | i | i | i | i
COc1cc2c(cc1NC(=O)COC(=O)C1CC(=O)N(Cc3ccco3)C1)oc1ccccc12 (configuration not stated) | 25µM | i | i | i | i | i
COc1cc(C)ccc1OCC(=O)OCC(=O)c1[nH]c(C)c(C(C)=O)c1C | i | i | i[15.4 µM] | i | i | nt
COc1ccc(-c2nn(-c3ccccc3)cc2/C=N/NC(=O)c2ccc(Br)o2)cc1 | 32µM | i | i | i | ? | i
COc1cccc(C(=Cc2ccc([N+](=O)[O-])cc2)C(=O)O)c1 | i | i | i | i | nt | nt
C=C(Cl)COc1ccc2c(CCCC)cc(=O)oc2c1 | 28µM | i | i | i | i | i
CC(=O)Nc1ccc2c(c1)C(=O)N(C1CCCCC1)C2=O | 25µM | i | i | i | i | i
CCCCc1cc(=O)oc2cc(OCC(=O)N(CC)CC)ccc12 | 28µM | i | i | i | i | i
C#CCOC(=O)Nc1ccc(=O)n(Cc2c(Cl)cccc2Cl)c1 | 28µM | i | i | nt | i | i
O=C(NNc1ccc([N+](=O)[O-])cc1[N+](=O)[O-])c1ccco1 | i | i | i | i | 35µM | i
COc1cccc(-c2nn(C)c3sc(C(=O)NCc4ccc(C)cc4)cc23)c1 | 20µM! | i | i | i | i | i
CCOC(=O)c1ccccc1NC(=O)Cn1cnc2c1c(=O)n(C)c(=O)n2C | i | i | 28µM | nt | i | i
COC(=O)COc1ccc(/C=N/NC(=O)c2ccc(N(Cc3ccccc3)S(C)(=O)=O)cc2)cc1 | 32µM | nt | i | i | ? | i
O=C(CCc1ccccc1Cl)N1CCN(S(=O)(=O)c2ccccc2)CC1 | i | i | i | i | 10µM | i
COC(=O)C1=C(C)N(c2cccc(Cl)c2)C(=O)C1 | i | i | i | -118% | i | i
Cc1ccc(S(=O)(=O)c2nnn3c2nc(NCc2ccc4c(c2)OCO4)c2sccc23)cc1C | 20µM | i | nt | nt | nt | i
OB(O)c1csc2ccccc12 | i | nt | nt | nt | nt | nt

Screening results deposited in PubChem BioAssay by National Center for Advancing Translational Sciences (NCATS).
